Screens as filed in PubChem BioAssay.
SNCA expr inh: SNCA gene expression inhibition | hit rate 0.17% among 140,000 | Potency, µM (series often up to 57.2 µM), most hits filed as inhibitors | HEK-293 SNCA-luciferase knock-in, luminescence, 24 h; note: nearly all actives have a fitted effect of over 45% in size
HEK293 tox: HEK 293 cell cytotoxicity | HEK 293 viability, ATP luminescence (CellTiter-Glo), 48-72 h | hit rate 6.6% among 94,000 | AID 1345083 | Potency, µM (titrated, usually from 115 µM), actives largely listed as inhibitors; note: nearly all actives have a fitted effect of over 60% in size
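HEK 293 cells at 250 cells/well were exposed to compounds by pintool transfer for 48 or 72 hr at 37 degree Celsius, 5% CO2. Viability was read as ATP-coupled luminescence with CellTiter-Glo after 10 min at room temperature.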
Luciferase inh: inhibitors of firefly (Photinus pyralis) luciferase. P08659. purified P. pyralis luciferase, luminescence, biochemical. Potency, µM (titrated, usually from 115 µM), most hits filed as inhibitors. hit rate 2.5% among 76,000; note: nearly all actives have a fitted effect of over 65% in size
Target sequence (P08659 whole entry, looked up): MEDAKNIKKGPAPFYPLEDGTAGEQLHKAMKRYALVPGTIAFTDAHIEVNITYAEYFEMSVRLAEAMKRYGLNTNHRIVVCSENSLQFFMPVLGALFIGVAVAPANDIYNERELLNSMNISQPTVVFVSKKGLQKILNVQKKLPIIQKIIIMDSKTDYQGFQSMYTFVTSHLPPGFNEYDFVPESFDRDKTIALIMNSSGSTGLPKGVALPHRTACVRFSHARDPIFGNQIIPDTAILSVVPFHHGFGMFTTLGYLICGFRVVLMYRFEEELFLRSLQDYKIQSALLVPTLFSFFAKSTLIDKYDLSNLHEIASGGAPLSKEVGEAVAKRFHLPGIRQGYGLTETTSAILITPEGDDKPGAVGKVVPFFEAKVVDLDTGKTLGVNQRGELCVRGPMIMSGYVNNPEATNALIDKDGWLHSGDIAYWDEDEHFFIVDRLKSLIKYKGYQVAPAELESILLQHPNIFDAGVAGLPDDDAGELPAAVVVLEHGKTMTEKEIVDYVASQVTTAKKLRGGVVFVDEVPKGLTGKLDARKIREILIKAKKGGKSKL
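FLuc 10nM, D-luciferin 10uM, ATP 10uM, Mg acetate 10mM, Tris acetate pH 7.5, Tween/BSA; cpd qHTS; enzyme added last; CCD luminescence.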
NIH3T3 tox: NIH 3T3 cell cytotoxicity. NIH 3T3 viability, CellTiter-Glo ATP luminescence, 48-72 h. hit rate 4.3% among 94,000. AID 1345082. Potency, µM (doses to about 96.7 µM), actives largely listed as inhibitors; note: nearly all actives have a fitted effect of over 55% in size
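NIH 3T3 cells at 400 cells/well received 23 nL of compound by pintool and were incubated 48 or 72 h at 37 °C. Viability was read as ATP-coupled CellTiter-Glo luminescence.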
SNCA viab count: cell viability loss counter-screen. AID 1671193. Potency, µM (doses to about 57.1 µM), most hits filed as cytotoxic. HEK-293-SNCA-luc viability, GF-AFC fluorescence, 24 h. hit rate 0.12% among 150,000; note: nearly all actives have a fitted effect of over 30% in size
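Cytotoxicity counterscreen: after 24 h compound treatment of genome-edited SNCA-luciferase HEK-293 cells, live-cell protease substrate GF-AFC read by fluorescence after 30 min; activity scaled between DMSO (0%) and medium-only (-100%), curves Hill-fitted.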
IP6K1 inh: inhibitors of human IP6K1; Q92551; IP6K1 kinase, ADP-Glo luminescence, 2 h; stronger effect = lower value; activity change, % (series mostly up to about 58 µM); hit rate 0.81% among 140,000; AID 1645851; in the data active = activity change below about -25%
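ADP-Glo luminescence measures ADP made by human IP6K1 during a 2 h RT reaction with ATP/IP6 (mix at 1.3 mM/130 uM); top library doses 57.5 and 19.1 uM final.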
Numbers stand for hits; i = inactive; ? = inconclusive; nt = not tested or not shown; [ ] = remark or other dose. Only some compounds are listed: those with a hit (about 7.3% of all), similar ones and a draw of the others. Unless noted, calls come from the whole dose curve; as a rule, active = well fitted curve in the direction sought with a large enough effect; inconclusive = small, poorly fitted or top-dose-only effect, or another doubt; inactive = no such curve, though single readings can be large; an effect the other way counts as inactive or inconclusive.

SMILES	SNCA expr inh	HEK293 tox	Luciferase inh	NIH3T3 tox	SNCA viab count	IP6K1 inh
O=C(NCCCc1ccccc1)c1n[nH]c2c1CN(C(=O)c1cccc(Cl)c1)CC2	i	?	nt	35µM	i	i
Cc1noc(C)c1-c1cc2cc(CN(C)C)oc2c(N2CCN(c3ccccn3)CC2)n1	?	44.7µM	i	35.5µM	?	i
COc1ccccc1-c1ccc(CN2CCCCC2C(=O)NCc2ccccc2)cc1 (centres undefined)	nt	31.6µM	nt	?	nt	i
COc1ccccc1-c1cccc(CN2CCCC(C(=O)N3CCCC3)C2)c1 (centres undefined)	i	?	nt	?	i	i
CC(C)c1ccc(CN2CC(CNC(=O)c3cnn(C)c3)C3(C2)CN(c2ccccc2)C3)cc1 (centres undefined)	i	79µM	i	?	i	i
O=C(Nc1ccc(Cl)cc1)c1nc2c(o1)CCN(Cc1cccc(O)c1)CC2	i	31.6µM	25.1µM	?	?	i
CN(C)[C@@H]1CNCC[C@@H]1CO	?	i	i	i	i[12.5 µM]	i
CC(C)S(=O)(=O)N1CCC2(CC1)CC(N(C)Cc1ccccc1)CCO2 (centres undefined)	i	?	i	i	i	i
CCOCC1(C)COc2ccc(C(=O)Nc3ccc(F)c(Cl)c3)cc2N1 (centres undefined)	i	40µM	?	32µM	i	i
O=C(O)C1CCc2nnc(C3CCCN(C(=O)c4ccc5c(c4)OCO5)C3)n21 (centres undefined)	i	i	nt	i	i	i
COc1cc(C(=O)N2CCCN(c3cc(-c4ccc(F)cc4)[nH]n3)CC2)cc(OC)c1OC	i	i	i	i	i	i
COc1cc(CNCc2nnn3c2CN(Cc2ccccc2C#N)C(=O)CC3)cc(OC)c1	i	?	i	i	i	i
Cc1ccc(-c2cn3c(n2)CO[C@@H](CNC(C)C)C3)cc1	i	?	39.8µM	?	i	i
O=C(NCc1cccc(F)c1)c1nc2c(o1)CCN(Cc1cccc(Cl)c1)CC2	i	?	i	?	i	i
O=c1[nH]c(C2CCCN(Cc3ccc(F)cc3)C2)nn1-c1ccc(Cl)cc1 (centres undefined)	i	44.7µM	i	35.5µM	i	i
COc1cccc(C(=O)NCCNC(=O)c2cccc(-c3cc(F)ccc3OC)c2)c1	i	?	nt	44.7µM	i	i
Oc1ccc(NCCN2CCCC2)cc1	?	?	nt	44.7µM	?	i
O=C(c1cccc(C(F)(F)F)c1)N1CCOCC2(CN(Cc3ccccc3)C2)C1	?	7.1µM	i	7.1µM	i	i
CSc1cccc(NC(=O)C2CCN(c3cnc4nccnc4c3)CC2)c1	i	8.9µM	i	6.3µM	?	i
O=C(Cc1ccc(F)cc1)N1CCC2(CC1)CCN(CCc1ccccc1)c1ccccc1O2	i	44.7µM	i	?	i	i
CCCN1CCN(C(=O)c2ccc(-c3ccc(N4CCCCC4)nc3)cc2)CC1	i	?	?	?	i	i
COc1ccc(-c2nnc(C[C@@H]3C[C@@H](C(C)C)[C@H](CNC(=O)c4cnccn4)C=C3C)o2)cc1	?	?	i	i	i	i
CCC1Oc2ccc(NC(=O)c3cccc(F)c3)cc2CN(Cc2ccccc2F)C1=O (centres undefined)	i	35.5µM	i	?	i	i
Cn1cnc(C(=O)N2CCC(Cc3ccc(COc4cccc(F)c4)cc3)CC2)c1	?	16µM	nt	?	i	i
O=C1NC(=NC2CCCCC2)C2(CCCN(Cc3cccnc3)C2)N1c1cc(F)cc(F)c1 (centres undefined)	i	i	nt	11.2µM	i	i
SMILES	SNCA expr inh	HEK293 tox	Luciferase inh	NIH3T3 tox	SNCA viab count	IP6K1 inh
COc1ccc(OC)c(-c2nc3cc4c(cc3cc2CN2CCOCC2)OCO4)c1	i	i	i	i	i	i
CN1CCN(c2cc(=O)c3ccnc(-c4ccccc4F)c3o2)CC1	i	i	i	?	i	i
C[S+](=O)([O-])NC1CCCN(Cc2ccc(-c3cncnc3)cc2)C1 (centres undefined)	i	?	nt	i	i[12.5 µM]	i
COc1ccc(Nc2ccnc(N3CCC(NC(=O)c4ccccc4Cl)CC3)n2)cc1	i	40µM	nt	?	i	i
CN1CCN(c2ncc3nc(-c4cccs4)c(=O)n(Cc4cccs4)c3n2)CC1	i	nt	nt	nt	?	nt
COc1ccc(-c2cc(N3CCC(NC(=O)c4ccc(C#N)cc4)C3)n[nH]2)cc1 (centres undefined)	i	?	i	?	?	i
CC(C)(C)CN1CCOC[C@H]1c1ncc(-c2cccc(Cl)c2)[nH]1	?	100µM	i	89µM	i	i
C=CCn1cc2c3c(cccc31)[C@H](CC(C)C)N[C@H](C(=O)NCc1ccccn1)C2	i	50.1µM	i	?	i	i
COc1ccc(C(=O)NC2CCN(c3cc(-c4ccc(OC)cc4)[nH]n3)C2)cc1 (centres undefined)	i	i	i	i	i	i
CN(Cc1cccc(C(F)(F)F)c1)Cc1cncs1	i	i	nt	i	i	i
Cc1cc(Br)ccc1NC(=O)C[C@H]1NC(=O)c2ccccc2NC1=O	i	?	i	20µM	i	i
CC(C)CC(=O)N1CCC(Oc2nccnc2N(C)C)C1 (centres undefined)	i	i	31.6µM	i	i	i
O=C(Nc1ccc(Cl)cc1)c1nc2c(o1)CCN(Cc1nccs1)CC2	i	?	22µM	?	i	i
COc1ccccc1-c1cccc(CN2CCC(NC(=O)c3cccc(Cl)c3)CC2)c1	i	44.7µM	nt	?	i	i
COc1ccc(-c2noc([C@@H](C)NS(=O)(=O)c3ccccc3)c2C(=O)O)cc1	i	i	i	i	i	i
COc1ccc(CN2C(=O)CO[C@H]3CN(c4ccc(C#N)cn4)C[C@H]32)cc1	i	i	i	?	i	i
O=C(c1ccco1)N1CCCC(CCc2cccc(F)c2)C1 (centres undefined)	i	79µM	i	?	i	i
Cc1ccc(C2Cn3nnc(C(=O)N4CCC(C(=O)NCc5ccco5)CC4)c3CO2)cc1 (centres undefined)	i	i	31.6µM	i	i	i
N#Cc1ccc(C(=O)N2CCC3(CC2)NC(=O)N(Cc2ccccc2Cl)C3=O)cc1	i	?	i	i	i	i
O=C(c1ccsc1)N1CCC(Oc2ccccc2-c2nc(C3CC3)no2)C1 (centres undefined)	?	?	i	?	i	i
CC1=C[C@@H](CNC(=O)C2CC2)[C@H](C(C)C)C[C@H]1Cc1nnc(-c2cncn2C)o1	i	?	i	?	?	i
COc1ccc(-c2nccc3c(=O)cc(-c4cccnc4)oc23)cc1OC	i	i	i	22.4µM	i	i
O=C(NCc1cccc(C(F)(F)F)c1)c1ccc2nnc(-c3cccc(C(F)(F)F)c3)n2c1	?	?	nt	?	?	i
